Results filed as inconclusive are left out. The source made the active and inactive calls. Rule for the calls: active = hit-call score of the fitted dose curve at least 0.9, where 1 is the maximum; inconclusive = response in the unintended direction; inactive = score below 0.9.
Columns and labels:
[1] = Tanguay_ZF_120hpf_BRAI_legacy: (Legacy) Oregon State University Tanguay Lab 120 Hour Post-fertilization zebrafish Assay for Brain Malformation (AID 2283641)
Procedure, shortened: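 Static exposure of staged wild-type embryos until 120 hpf, kept at 28C with light excluded and final DMSO of 0.64% (vol/vol). Presence or absence of brain malformation was noted under brightfield; mortality precluded scoring.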

[2] = Tanguay_ZF_120hpf_SOMI_legacy: (Legacy) Oregon State University Tanguay Lab 120 Hour Post-fertilization zebrafish Assay for Somite Malformation (AID 2283647)
Procedure, shortened: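 Somitogenesis defects are recorded as binary calls in whole larvae at 120 hpf after continuous static chemical exposure starting at 6 hpf in dechorionated 5D embryos. DMSO serves as negative control and baseline.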

[3] = Tanguay_ZF_120hpf_CFIN_legacy: (Legacy) Oregon State University Tanguay Lab 120 Hour Post-fertilization zebrafish Assay for Caudal Fin Malformation (AID 2283649)
Procedure, shortened: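 Single dechorionated 5D wild-type embryos are dosed at 6 hpf (final DMSO 0.64%) and held statically at 28C. Caudal fin malformation is recorded as present or absent at 120 hpf under brightfield, excluding dead embryos.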

[4] = Tanguay_ZF_120hpf_PIG_legacy: (Legacy) Oregon State University Tanguay Lab 120 Hour Post-fertilization zebrafish Assay for Pigmentation Malformation (AID 2283650)
Procedure, shortened: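 Pigment malformation recorded as a binary call at 120 hpf in zebrafish (Tropical 5D) exposed singly from 6 hpf after pronase dechorionation. Static, sealed, 28C exposure, 0.64% DMSO; mortality excludes scoring; positive-direction fit against DMSO.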

[5] = Tanguay_ZF_120hpf_CIRC_legacy: (Legacy) Oregon State University Tanguay Lab 120 Hour Post-fertilization zebrafish Assay for Circulatory Malformation (AID 2283651)
Procedure, shortened: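 Static exposure, 6–120 hpf, 28C, sealed and dark; one dechorionated 5D embryo/well; DMSO 0.64% v/v final. Binary circulation endpoint by brightfield; dead embryos not scored.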

[6] = Tanguay_ZF_120hpf_SWIM_legacy: (Legacy) Oregon State University Tanguay Lab 120 Hour Post-fertilization zebrafish Assay for Swim Bladder Malformation (AID 2283654);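 note: swim bladder malformation in each larva scored yes or no under brightfield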
Procedure, shortened: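 Scoring is binary for swim bladder defects at 120 hpf, by brightfield inspection of zebrafish larvae. Embryos were exposed singly from 6 hpf after pronase dechorionation, at 28C with 0.64% DMSO; mortality excluded scoring.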

[7] = Tanguay_ZF_120hpf_TR_legacy: (Legacy) Oregon State University Tanguay Lab 120 Hour Post-fertilization zebrafish Assay for Touch Response (AID 2283667)
Procedure, shortened: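 Binary touch-response endpoint in larvae at 120 hpf after static waterborne exposure from embryo stage (28°C, 0.64% DMSO vehicle, 5 uM trimethyltin chloride as positive control); embryos dead at 24 or 120 hpf excluded; fitted as gain versus DMSO.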

[8] = Tanguay_ZF_120hpf_NC_legacy: (Legacy) Oregon State University Tanguay Lab 120 Hour Post-fertilization zebrafish Assay for Notochord and Tail Malformation (AID 2283656)
Procedure, shortened: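 Binary notochord-distortion calls, made by brightfield inspection, form the read-out; activity is fitted in the positive direction against DMSO. Exposure ran statically from 6 to 120 hpf at 28C with 0.64% DMSO.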

[9] = read-out: ABC Transporter (ABCB1), ABCB1 (gene 5243); test: CLD_ABCB1_6hr: CellzDirect (CLD) Gene Expression Assay for ABC Transporter (ABCB1) at 6 hours (AID 2283659);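 note: hits raise ABCB1 transcript above the DMSO vehicle baseline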
Procedure, shortened: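 ABCB1 transcript measured by quantitative nuclease protection assay, chemiluminescent read-out, 6 h after dosing human hepatocyte cultures (0.2% DMSO vehicle, daily redosing). Activity fitted as increase over DMSO baseline; cytotoxicity flagged by phase-contrast morphology.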

[10] = read-out: xenobiotic metabolism (CYP1A1), CYP1A1 (gene 1543); test: CLD_CYP1A1_6hr: CellzDirect (CLD) Gene Expression Assay for xenobiotic metabolism (CYP1A1) at 6 hours (AID 2283661);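 for AC50: potency for transcript induction above DMSO vehicle baseline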
Procedure, shortened: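 Read-out 6 h post-dose: qNPA chemiluminescent quantitation of transcript induction against 0.2% DMSO. Cells were cultured primary human hepatocytes from two separate donor preparations; phase-contrast morphology annotated apparent cytotoxicity.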

[11] = read-out: sulfotransferase (SULT2A), SULT2A1 (gene 6822); test: CLD_SULT2A_6hr: CellzDirect (CLD) Gene Expression Assay for sulfotransferase (SULT2A) at 6 hours (AID 2283669);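 note: hits raise transcript level above the DMSO vehicle baseline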
Procedure, shortened: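 Measured 6 h after dosing, SULT2A1 mRNA in human hepatocyte lysates was quantified by S1 nuclease protection with chemiluminescent detection. Increases fitted against 0.2% DMSO vehicle baseline; phase-contrast cytotoxicity recorded yes/no.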

[12] = read-out: Broad substrate specificity ATP-binding cassette transporter ABCG2 (Homo sapiens) (UniProt Q9UNQ0); test: CLD_ABCG2_6hr: CellzDirect (CLD) Gene Expression Assay for ABC Transporter (ABCG2) at 6 hours (AID 2283660)
Procedure, shortened: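 ABCG2 mRNA induction measured by qNPA chemiluminescence in human primary hepatocyte cultures, 6 h post-dose. Chemicals tested at several concentrations against a 0.2% DMSO vehicle; positive-direction fit relative to DMSO.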

Measured: AC50

Chain of Broad substrate specificity ATP-binding cassette transporter ABCG2 (Homo sapiens) (Q9UNQ0 whole entry, looked up): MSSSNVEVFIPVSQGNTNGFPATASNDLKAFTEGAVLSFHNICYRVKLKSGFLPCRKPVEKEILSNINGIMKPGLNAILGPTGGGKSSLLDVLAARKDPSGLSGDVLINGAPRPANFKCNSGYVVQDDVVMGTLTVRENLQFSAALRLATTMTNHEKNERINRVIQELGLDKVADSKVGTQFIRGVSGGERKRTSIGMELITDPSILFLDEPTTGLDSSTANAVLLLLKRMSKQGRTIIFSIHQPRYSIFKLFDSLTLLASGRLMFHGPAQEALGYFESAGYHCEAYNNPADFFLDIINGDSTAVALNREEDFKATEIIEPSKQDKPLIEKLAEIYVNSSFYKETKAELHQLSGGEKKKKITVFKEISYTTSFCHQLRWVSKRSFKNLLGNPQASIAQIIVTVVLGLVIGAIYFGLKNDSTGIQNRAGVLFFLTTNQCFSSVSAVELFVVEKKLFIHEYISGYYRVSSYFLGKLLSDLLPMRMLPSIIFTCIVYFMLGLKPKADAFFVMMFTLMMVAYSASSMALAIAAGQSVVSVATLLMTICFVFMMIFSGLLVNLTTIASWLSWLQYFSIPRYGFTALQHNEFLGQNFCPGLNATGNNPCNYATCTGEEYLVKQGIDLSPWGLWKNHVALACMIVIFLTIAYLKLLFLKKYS

CC(=O)[C@H]1CC[C@H]2[C@@H]3CCC4=CC(=O)CC[C@]4(C)[C@H]3CC[C@]12C
inactive: [1] | [2] | [3] | [4] | [5] | [6] | [7]

COc1c(Cl)ccc(Cl)c1C(=O)O
inactive: [1] | [2] | [3] | [4] | [5] | [8] | [9] | [10] | [7] | [11]

CCCOC(=O)NCCCN(C)C
inactive: [1] | [2] | [3] | [4] | [5] | [6] | [8] | [9] | [12] | [10] | [7] | [11]

O=C(O)C1(C(=O)Nc2ccc(Cl)cc2Cl)CC1
inactive: [1] | [2] | [3] | [4] | [5] | [6] | [8] | [12] | [10] | [7] | [11]

CCCCCOC(=O)COc1cc(N2C(=O)C3=C(CCCC3)C2=O)c(F)cc1Cl
active: [10] 20 µM
inactive: [1] | [2] | [3] | [4] | [5] | [6] | [8] | [9] | [12] | [7] | [11]

CCN(CC)C(=O)c1cccc(C)c1
inactive: [1] | [2] | [3] | [4] | [5] | [6] | [8] | [9] | [12] | [10] | [7] | [11]

CCCN(CCC)c1c([N+](=O)[O-])cc(C(F)(F)F)c(N)c1[N+](=O)[O-]
active: [10] 3 µM
inactive: [1] | [2] | [3] | [4] | [5] | [6] | [9] | [7] | [11]

Reference: PubChem BioAssay (EPA / NIEHS)
